CYP2C19 act: cytochrome P450 2C19 (human) activation; activation factor at 5 µM; recombinant CYP2C19, luciferin-H EGE luminescence; active compounds read high; 0 = fully inhibited enzyme, 1 = untreated enzyme; AID 1025; P33261; 96,000 tested, under 10 active;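 active = activation factor of at least 2 at 5 µM in the primary screen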;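 also: 0 = wells with 2.5 mM tranylcypromine and 1 = vehicle-only wells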
Target sequence (P33261 whole entry, looked up): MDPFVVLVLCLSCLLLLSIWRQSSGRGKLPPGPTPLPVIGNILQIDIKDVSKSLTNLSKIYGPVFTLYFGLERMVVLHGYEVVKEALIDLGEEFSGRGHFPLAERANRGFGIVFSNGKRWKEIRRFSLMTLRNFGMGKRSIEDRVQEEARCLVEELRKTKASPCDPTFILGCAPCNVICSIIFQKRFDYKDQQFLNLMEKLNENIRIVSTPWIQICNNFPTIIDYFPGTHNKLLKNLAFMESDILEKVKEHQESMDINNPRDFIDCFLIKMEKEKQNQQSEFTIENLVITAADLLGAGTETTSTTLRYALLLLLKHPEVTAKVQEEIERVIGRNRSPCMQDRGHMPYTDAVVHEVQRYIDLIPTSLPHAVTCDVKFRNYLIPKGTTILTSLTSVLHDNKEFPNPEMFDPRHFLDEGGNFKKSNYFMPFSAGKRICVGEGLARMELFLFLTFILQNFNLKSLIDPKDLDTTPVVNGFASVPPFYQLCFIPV
CYP2C9 inhib: human CYP2C9 inhibition; 96,000 compounds, 20% hits; P11712; inhibition, % at 5 µM; CYP2C9 Supersomes, luciferin-H conversion, luminescence;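 active = blocking of liver enzyme CYP2C9 beyond about 50% at 5 µM, limit read from the data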
CYP2C19 inhib: blocks human cytochrome P450 2C19; 96,000 compounds, 21% hits; CYP2C19 Supersomes, luciferin-H EGE luminescence, 30 min; inhibition, % at 5 µM;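 active = CYP2C19 inhibition above a set limit at 5 µM in the primary screen, cut at about 50% in these data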;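 also: plate controls were negative control wells for no effect and 2.5 mM tranylcypromine positive control for full effect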
Cav32 inh: human Cav3.2 channel inhibition, primary screen; Cav3.2-expressing cells, Fluo-4 calcium fluorescence FDSS; active compounds read low; B-score at 10 µM; 100,000 compounds, 4% hits;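 active = single-dose well whose peak fluorescence ratio is a statistical outlier from its plate by either plate-standardised score or position-corrected B-score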
CYP2C9 activ: increases human cytochrome P450 2C9 activity; P11712; recombinant CYP2C9, luciferin-H conversion, luminescence; active compounds read high; factor 1 = untreated enzyme, 0 = blocked; activation factor at 5 µM; 96,000 compounds, 1.4% hits;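 active = activation factor of 2 or more for CYP2C9 at a 5 µM dose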;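 also: 0 = sulfaphenazole-blocked wells and 1 = vehicle-only wells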
Numbers without * were called inactive; nt = no result given. Only some compounds are listed: those with a hit (about 27% of all), similar ones and a draw of the others.

SMILES	CYP2C19 act	CYP2C9 inhib	CYP2C19 inhib	Cav32 inh	CYP2C9 activ
Nc1nc(NCc2ccccc2)nc(Nc2ccc(F)cc2)c1[N+](=O)[O-]	1.1	2.4	-10.8	0.463	1
CC(OC(=O)c1ccco1)C(=O)NC1CCCCC1 (centres undefined)	0.8	-9.0	17.4	-0.474	1.1
O=C(CSc1ncn[nH]1)Nc1nnc(-c2ccccc2)s1	0.8	25.7	23.1	0.467	0.7
N#Cc1cc2c(nc1SCc1cccnc1)CCCC2	0.2	60.1*	77.6*	-1.88	0.4
Cc1ccc(-c2nnc(SCC(=O)N3CCCc4ccccc43)n2N)cc1	0.4	-18.6	58.2*	1.42	1.2
COc1cc(-c2nnc(SC/C=C/c3ccccc3)n2N)cc(OC)c1OC	0.9	7.1	14.5	0.0208	0.9
C=CCOC(=O)C1=C(C)OC(N)=C(C#N)C1c1ccc2c(c1)OCO2 (centres undefined)	0	97.7*	100.0*	-2.93	0
Cc1sc2nc3n(c(=O)c2c1C)Cc1ccccc1-3	0.9	11.8	5.8	nt	0.9
CCN(CC)c1ccc(/C=C(/C#N)c2nc3ccc(C)cc3[nH]2)c(OC(C)C)c1	0.4	71.5*	60.4*	-5.47*	0.3
Nc1c(S(=O)(=O)c2cccc(Cl)c2)c2nc3ccccc3nc2n1CCN1CCOCC1	0.9	24.9	12.0	-0.918	0.8
COc1cc(Br)c(C(C)NC(=O)c2cccc(Br)c2)cc1OC (centres undefined)	0.4	66.0*	62.0*	-1.57	0.3
Cc1cc(C)n(-c2ccc(C(=O)OCC(=O)c3c(N)n(C)c(=O)n(C)c3=O)cc2)n1	0.8	11.4	19.8	0.35	0.9
CC(C)Sc1nc2c(c(=O)[nH]1)C(c1cccs1)C1=C(CC(C)(C)CC1=O)N2 (centres undefined)	0.7	68.4*	32.9	-0.0114	0.3
O=C(OCCCCN1C(=O)c2ccccc2C1=O)c1ccc(Br)o1	0.5	55.1*	49.3	-2.88	0.4
COc1ccc(S(=O)(=O)N2CCN(C(=O)c3cccs3)CC2)cc1	0.1	49.9	93.6*	nt	0.5
CCOC(=O)C1CCN(c2nc3ccccc3nc2C(C#N)C(=O)OCCOC)CC1 (centres undefined)	0.3	49.9	66.2*	-2.61	0.5
CCC(C)c1nc2ccsc2c(N2CCOC2=O)c1-c1ccccc1 (centres undefined)	nt	nt	nt	-1.48	nt
Nc1nc(CN2CCN(Cc3ccccc3)CC2)nc(Nc2ccccc2)n1	1.1	-4.0	-8.9	1.1	1
Cc1ccc(-c2noc(CSc3nnc(CCc4ccccc4)n3-c3ccccc3)n2)cc1	0.2	75.8*	83.0*	-4.24	0.2
Cc1ccccc1-c1nnc(SCC(=O)Nc2cccc(C)c2C)o1	0.9	38.1	12.3	-0.549	0.6
CCc1cc2c(-c3ccccc3)cc(=O)oc2c(CN2CCOCC2)c1O	0.2	92.5*	78.3*	-8.72*	0.1
CC(C)OCCCNC(=O)NC12CC3CC(CC(C3)C1)C2	0.4	6.8	57.0*	0.168	0.9
COc1cccc(N2CCN(C(=O)CN(C)S(=O)(=O)c3ccc4c(c3)CCC(=O)N4)CC2)c1	0.9	45.7	12.9	0.0338	0.5
CCCCNC(=O)COC(=O)c1ccc(Cl)c(S(=O)(=O)N2CCCC2)c1	0.3	24.6	73.6*	3.56	0.8
CCOc1ccc2nc(NS(=O)(=O)c3ccc4c(c3)n(C)c(=O)n4C)sc2c1	0.6	97.6*	43.8	0.276	0
SMILES	CYP2C19 act	CYP2C9 inhib	CYP2C19 inhib	Cav32 inh	CYP2C9 activ
CCOC(=O)Cc1csc(NC(=O)c2ccc3c(c2)OCO3)n1	1	36.3	3.7	-0.63	0.6
Cc1nn(-c2ccccc2)c(Cl)c1C(=O)Nc1c(C)n(C)n(-c2ccccc2)c1=O	1	8.5	-2.7	-0.42	0.9
CC1CN=C(c2cccn2Cc2ccc(F)cc2Cl)O1 (centres undefined)	0.6	2.4	42.1	-0.0982	1
CCOC(=O)Cn1c(=O)oc2cc(S(=O)(=O)NC(C)c3ccccc3)ccc21 (centres undefined)	0.2	50.7*	78.5*	0.0299	0.5
COc1cc(/C=N/NC(=O)c2cc(C34CC5CC(CC(C5)C3)C4)[nH]n2)ccc1O	0.8	-56.2	21.9	-2.63	1.6
CC(=O)Nc1ccc(C(=O)Nc2ccc(S(=O)(=O)NCC3CCCO3)cc2)cc1 (centres undefined)	0.9	31.5	9.3	0.0504	0.7
CC(=O)N(Cc1c(C#N)c2ccccc2n1C)c1ccccc1	nt	nt	nt	-0.35	nt
COc1cccc(N(CC(=O)NCCSc2ccccc2)S(C)(=O)=O)c1	0.1	56.0*	93.4*	0.276	0.4
CC1=CCC[C@@H]2[C@@](C)(CC/C(C)=C/C(=O)O)[C@H](C)CC[C@@]12C	nt	nt	nt	-1.66	nt
CCC(C(=O)NC(C)(C)C)N(C(=O)Cn1nnc(-c2cccs2)n1)c1cnc2ccccc2c1 (centres undefined)	0.8	64.9*	18.2	-1.71	0.4
Cc1cc(C)c(S(=O)(=O)N2CCCCC2)c(C)c1-n1ncnn1	0.3	-109.8	69.3*	0.243	2.1*
C=CC(C)Sc1nc2c(c(=O)n(C)c(=O)n2C)n1Cc1ccccc1Cl (centres undefined)	0.9	12.6	6.4	-2.49	0.9
COc1ccc(-c2cc(-n3c(C(F)(F)F)nc4ccccc43)n(CCC#N)n2)cc1	0.4	71.7*	62.8*	-3.08	0.3
O=c1c2c(nc3n1CCCCC3)-c1ccccc1CC21CCCC1	0.7	29.5	28.9	nt	0.7
CN(Cc1ccccc1)c1ncnc2ccc(Br)cc12	0	83.9*	96.6*	-3.86	0.2
O=C(CNC(=O)C1CCCCC1)Nc1cc(Cl)cc(Cl)c1	0.4	25.0	60.8*	-0.573	0.8
Cc1ccc(Nc2c([N+](=O)[O-])ccc3c2=NC2(CCCCC2)N=3)cc1	0.9	32.3	6.7	nt	0.7
COc1ccc(Nc2nc(-c3cccs3)cs2)cc1	1	-5.3	1.8	0.116	1.1
O=C(Nc1ccc(Oc2cccc3ccccc23)cc1)c1ccco1	0.6	-36.8	39.8	-2.18	1.4
COc1ccc2[nH]c(C(=O)O)c(NS(=O)(=O)c3ccc(Cl)s3)c2c1	0.2	99.0*	78.9*	-1.08	0
CSc1ccccc1C(=O)Nc1cccc(C)c1	0.8	2.0	18.2	-0.66	1
NCCCC[C@@H]1NC(=O)[C@H](CCC(=O)O)NC(=O)c2cc([N+](=O)[O-])cc(I)c2OCC[C@@H](C(N)=O)NC1=O	nt	nt	nt	-2.76	nt
Cc1nc(N2CCOCC2)[nH]c(=O)c1CCC(C)C	1.1	-31.0	-10.4	0.53	1.3
CCOC(=O)c1c(NC(=O)CSc2nnnn2C)sc(C)c1-c1ccc(C)cc1	0.8	76.3*	16.4	-4.46*	0.2
C=CCn1c(C)cc(C(=O)CSc2n[nH]c(N)n2)c1C	0.7	-157.0	26.5	-0.0952	2.6*
Cc1cc(Cl)ccc1N=c1ssnc1Cl	1.1	20.8	-7.2	-1.36	0.8
O=C(C1=COCCO1)N1CCN(C(c2ccccc2)c2ccccc2)CC1	1	67.3*	3.6	-0.869	0.3
Cc1nc(C#N)c(NCc2ccc3c(c2)OCO3)o1	0.1	39.3	92.4*	nt	0.6

High-throughput results (PubChem BioAssay)
